Molecules are shown by their SMILES. Records with an inconclusive call do not appear. Where a call stands in place of a potency, no number is given. Unmarked numbers belong to inactive results. Calls of active or inactive are those of the source. Calls follow the shape of the dose curve; as a rule, active = well fitted activation curve with a large enough effect in the repeat runs; inconclusive = weak or mixed curves; inactive = flat fitted curve, though single readings scatter.

This test is described as follows: A CellTox Green Cytotoxicity Assay to monitor cytotoxicity in HepG2 cells - 24 hour (AID 1224878). Also: nearly all actives have a fitted effect of over 45% in size. The settings on record: CellTox Green fluorescence; series mostly up to 76.8 µM. In short, it runs like this:
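Using 1536-well format, dye-containing HepG2 suspension was seeded, allowed 5 h at 37 C/5% CO2, dosed by pintool with compounds, positive and negative controls, and imaged for fluorescence across 40 h.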
`O=c1oc2c(O)c(O)cc3c(=O)oc4c(O)c(O)cc1c4c23`: the cytotoxicity is 4.4% [at 15.8 µM].

On to `Cc1nnc(SCC2=C(C(=O)O)N3C(=O)[C@@H](NC(=O)Cn4cnnn4)[C@H]3SC2)s1`, for which the Potency result is “inactive”.

With `Cc1cc(S(=O)(=O)O)c(N)cc1Cl`, the Potency entry was “inactive”.

In the case of `COc1cc(C)ccc1C(C)C`, the Potency entry is “inactive”.

In the case of `Cc1ccsc1C(=CCCN1CCC[C@@H](C(=O)O)C1)c1sccc1C`, the Potency entry was “inactive”.

On to `C=CC1CO1` (centres undefined), for which the Potency result is “inactive”.

As for `CNCCC(Oc1ccccc1OC)c1ccccc1` (centres undefined), the Potency entry is “inactive”.

`FC(F)(F)C(F)(F)C(F)(F)C(F)(F)C(F)(F)C(F)(F)C(F)(F)C(F)(F)Br`: the Potency result was “inactive”.

As for `CCN(CC)C(=O)N(CC)CC`, the Potency entry was “inactive”.

On to `CN(CC1(C)CCCO1)S(=O)(=O)c1ccc(Cl)c(S(N)(=O)=O)c1` (centres undefined), for which the Potency result is “inactive”.

Turning to `O=CCCc1ccccc1`, the Potency entry was “inactive”.

As for `CN1C(=O)CC(c2ccccc2)C1=O` (centres undefined), the Potency result was “inactive”.

As to `CCCN(CCC)C(=O)C(CCC(=O)O)NC(=O)c1ccccc1` (centres undefined), the Potency result is “inactive”.

On to `CC(=O)Nc1ccc(C)c(Cl)c1`, for which the Potency result is “inactive”.

In the case of `CCCCN1C[C@H](O)[C@@H](O)[C@H](O)[C@H]1CO`, the Potency result is “inactive”.

For the molecule `Cc1cccc(C)c1NC(=O)CN1CCCCCC1`, the Potency result is “inactive”.

On to `CO[C@@]1(NC(=O)CSCC#N)C(=O)N2C(C(=O)O)=C(CSc3nnnn3C)CS[C@@H]21`, for which the Potency result was “inactive”.

Turning to `FC(F)(F)C(Cl)(Cl)Cl`, the Potency entry was “inactive”.

As for `CCC(=O)Nc1ccc(O)cc1`, the Potency entry was “inactive”.

Regarding `N#Cc1ccc(C(c2ccc(C#N)cc2)n2cncn2)cc1`, the Potency entry was “inactive”.

For the molecule `CCOc1ccc2nc(N)sc2c1`, the Potency entry was “inactive”.

Take `Cc1ccc([N+](=O)[O-])cc1Cl`: the Potency entry was “inactive”.

`CCCCCCC`: the Potency entry was “inactive”.

Regarding `CCc1cc(Cl)c(OC)c(C(=O)NC[C@@H]2CCCN2CC)c1O`, the Potency result is “inactive”.

Turning to `CC(C)O`, the Potency entry was “inactive”.

Turning to `CC(CNC1CCCCC1)OC(=O)c1ccccc1` (centres undefined), the Potency entry is “inactive”.

`CC(=O)OC1C2(C)CCC(C2)C1(C)C` (centres undefined): the Potency result was “inactive”.

For `COc1ccc(S(=O)(=O)Nc2nnc(CC(C)C)s2)cc1`, the Potency result is “inactive”.

`NC/C=C/C(=O)O`: the Potency entry is “inactive”.

As for `C1CSCCS1`, the Potency entry was “inactive”.

On to `C[C@]12C(=O)OC(=O)[C@H]1[C@H]1C=C[C@@H]2C1`, for which the Potency entry was “inactive”.

Regarding `OCCN(CCO)CCN(CCO)CCO`, the Potency entry was “inactive”.

For the molecule `O=S(=O)(O)C(F)(F)F`, the Potency entry is “inactive”.

Consider `CC(C)NCC(O)COc1ccc(CCOCC2CC2)cc1` (centres undefined), for which the Potency result was “inactive”.

For the molecule `NC1=NCC2c3ccccc3Cc3ccccc3N12` (centres undefined), the Potency entry is “inactive”.

As to `CC(C)(CO)[C@@H](O)C(=O)NCCC(=O)O`, the Potency entry is “inactive”.

Regarding `CCCCNC(=S)NCCCC`, the Potency entry was “inactive”.

As to `CC(C)CCCCCCc1ccc(OCCOCCO)cc1`, the Potency result was “inactive”.

As to `CC(=O)O[C@H]1CC[C@@]2(C)C(=CC[C@@H]3[C@@H]2CC[C@]2(C)C(C(C)=O)=CC[C@@H]32)C1`, the Potency result was “inactive”.

The record behind these values is PubChem BioAssay (Tox21).
